Test results reported in PubChem BioAssay (NCATS).
Results filed as inconclusive are left out. A call without a number means that no potency is given here. Activity calls are given as the source filed them. Unless noted, the call rests on the fitted dose curve; in most records, active means well fitted curve in the direction sought with a large enough effect; inconclusive means small, poorly fitted or top-dose-only effect, or another doubt; inactive means no such curve, though single readings can be large; an effect the other way counts as inactive or inconclusive.

Key:
[1] = biological target: Pyruvate kinase PKM (Homo sapiens) (UniProt P14618); experiment: qHTS Assay for Activators of Human Muscle Pyruvate Kinase (AID 954; active means well fitted curve in the direction sought with a large enough effect, not every such curve was filed as active)
Pyruvate kinase PKM (Homo sapiens), sequence (P14618 whole entry, looked up): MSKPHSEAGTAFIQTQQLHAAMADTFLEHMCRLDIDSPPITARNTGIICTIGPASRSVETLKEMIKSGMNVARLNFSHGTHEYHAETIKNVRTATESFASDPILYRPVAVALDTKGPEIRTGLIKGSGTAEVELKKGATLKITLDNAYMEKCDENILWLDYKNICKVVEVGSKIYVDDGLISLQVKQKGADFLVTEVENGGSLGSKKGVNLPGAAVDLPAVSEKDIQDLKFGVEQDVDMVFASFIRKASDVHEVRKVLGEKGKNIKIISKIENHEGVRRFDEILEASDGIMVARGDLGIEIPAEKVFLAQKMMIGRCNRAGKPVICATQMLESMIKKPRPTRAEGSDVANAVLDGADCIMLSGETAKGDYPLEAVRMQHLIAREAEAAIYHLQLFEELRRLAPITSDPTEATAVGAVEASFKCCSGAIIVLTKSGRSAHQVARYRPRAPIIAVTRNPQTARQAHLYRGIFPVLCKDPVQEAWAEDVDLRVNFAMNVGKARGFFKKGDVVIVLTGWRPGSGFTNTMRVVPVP
Summary of the method: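 Purified human PKM2 (0.1 nM) with 0.5 mM PEP (Km) and 0.1 mM ADP in 50 mM imidazole pH 7.2, KCl, MgCl2, 1 h at room temperature; ATP formed read by coupled luciferase luminescence. Normalized to no-enzyme/110 uM thiadiazolimine inhibition; 0.3 nM enzyme column for activation.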

[2] = biological target: Alpha-galactosidase (Coffea arabica) (UniProt Q42656); experiment: Counterscreen for Glucocerebrosidase Inhibitors: qHTS Assay for Coffee Bean alpha-Galactosidase at pH 4.5 (AID 957); further: series mostly up to about 77 µM
Alpha-galactosidase (Coffea arabica), sequence (Q42656 whole entry, looked up): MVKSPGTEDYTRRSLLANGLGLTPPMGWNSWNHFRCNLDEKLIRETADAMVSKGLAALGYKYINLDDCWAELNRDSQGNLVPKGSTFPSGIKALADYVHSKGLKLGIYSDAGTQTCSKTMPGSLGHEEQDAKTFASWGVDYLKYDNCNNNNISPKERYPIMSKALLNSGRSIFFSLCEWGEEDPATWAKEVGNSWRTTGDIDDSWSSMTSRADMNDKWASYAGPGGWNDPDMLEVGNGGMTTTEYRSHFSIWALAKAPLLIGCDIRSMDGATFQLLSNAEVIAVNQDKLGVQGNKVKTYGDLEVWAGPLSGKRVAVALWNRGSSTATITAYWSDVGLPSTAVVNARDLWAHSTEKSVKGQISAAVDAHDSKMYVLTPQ
Summary of the method: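 Green coffee bean enzyme (2 nM final) was incubated with compounds (0.7 nM to 77 uM) and 4-methylumbelliferyl alpha-D-galactopyranoside (80 uM final) in 50 mM citric acid, 0.005% Tween-20, pH 4.5, 20 min at room temperature; AC50 from Hill fits.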

[3] = MultiTox-Fluor Cytotoxicity Assay - LYMP1-001 - Dead Cells (AID 946); further: potency means the concentration at half of the fitted maximal effect
Summary of the method: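 LYMP1-001 lymphoblastoid cells (2500/well) treated 16 h at 37 C. Dead-cell protease cleavage of bis-AAF-R110 read at Ex/Em 485/520. Normalized to DMSO and 15 uM tetraoctylammonium bromide; AC50 from Hill fits.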

[4] = MultiTox-Fluor Cytotoxicity Assay - LYMP1-001 - Live Cells (AID 947)
[5] = Cell Viability - LYMP1-002 - Assay at 16 hr (AID 948)
Summary of the method: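 LYMP1-002 human lymphoblastoid cells, 2500/well; 5 hr 37 C; cpd 16 hr 37 C; CellTiter-Glo 30 min RT; luminescence (ATP). Concentration-response, Hill-fit AC50. Pos ctrl tetraoctylammonium bromide.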

[6] = MultiTox-Fluor Cytotoxicity Assay - LYMP1-002 - Live Cells (AID 955)
Summary of the method: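 Human lymphoblastoid LYMP1-002 cells, 2500/well in complete medium, rested 5 hr at 37 C, then exposed to compounds for 16 hr at 37 C. Live-cell protease cleavage of GF-AFC read by fluorescence (Ex/Em 405/510) after 60 min at room temperature; AC50 from Hill fits.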

[7] = MultiTox-Fluor Cytotoxicity Assay - LYMP1-002 - Dead Cells (AID 960); further: nearly all actives have a fitted effect of over 60% in size; further: potency means the concentration at half of the fitted maximal effect
Summary of the method: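 Human lymphoblastoid cells (LYMP1-002), 2500/well in complete medium, were exposed to compounds for 16 hr at 37 C. Dead-cell protease activity was read as bis-AAF-R110 fluorescence (Ex/Em 485/520), normalized to DMSO and 15 uM tetraoctylammonium bromide; AC50 from Hill fits.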

[8] = MultiTox-Fluor Cytotoxicity Assay - LYMP1-003 - Dead Cells (AID 961); further: nearly all actives have a fitted effect of over 70% in size
Summary of the method: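 LYMP1-003 human lymphoblastoid cells (2500/well) exposed to compound 16 h at 37 C in complete medium; dead-cell protease read with bis-AAF-R110 fluorescence (Ex/Em 485/520) after 60 min at room temperature. Normalized to DMSO and 15 uM tetraoctylammonium bromide; AC50 from Hill fit.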

[9] = MultiTox-Fluor Cytotoxicity Assay - LYMP1-003 - Live Cells (AID 962);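 further: cytotoxic hits lower the live-cell protease signal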
Summary of the method: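 LYMP1-003 human lymphoblastoid cells (2500/well) in complete medium were preincubated 5 hr at 37 C, then exposed to compounds for 16 hr at 37 C. Live-cell protease cleavage of GF-AFC read by fluorescence (Ex/Em 405/510); AC50 from Hill fits.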

[10] = biological target: Pyruvate kinase (Leishmania mexicana) (UniProt Q27686); experiment: qHTS Validation Assay for Activators of Leishmania Mexicana Pyruvate Kinase (AID 959); conditions: purified L. mexicana pyruvate kinase, enzyme activity
Pyruvate kinase (Leishmania mexicana), sequence (Q27686 2-499 E452W): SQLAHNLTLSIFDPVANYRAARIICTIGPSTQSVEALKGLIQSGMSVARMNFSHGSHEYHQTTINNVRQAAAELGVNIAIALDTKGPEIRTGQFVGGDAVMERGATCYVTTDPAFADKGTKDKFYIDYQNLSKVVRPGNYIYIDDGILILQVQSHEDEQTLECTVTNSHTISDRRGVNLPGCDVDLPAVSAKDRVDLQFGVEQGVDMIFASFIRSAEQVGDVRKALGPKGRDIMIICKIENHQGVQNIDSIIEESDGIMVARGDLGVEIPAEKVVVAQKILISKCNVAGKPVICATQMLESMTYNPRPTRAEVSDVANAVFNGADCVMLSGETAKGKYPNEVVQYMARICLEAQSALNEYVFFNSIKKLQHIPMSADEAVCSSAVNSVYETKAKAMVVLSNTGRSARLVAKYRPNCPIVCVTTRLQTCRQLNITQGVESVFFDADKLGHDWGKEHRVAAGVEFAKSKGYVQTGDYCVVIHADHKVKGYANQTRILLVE
Summary of the method: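 Substrate mix (0.5 mM PEP, 0.1 mM ADP, 7 mM MgCl2, 50 mM KCl, pH 7.2 imidazole) received compound by pin tool, then 0.2 nM LmPYK E451W. After 1 h at room temperature, PKLight was added and luminescence measured.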

## O=c1[nH]c2ccccc2n1CCCN1CCC(n2c(=O)[nH]c3cc(Cl)ccc32)CC1
[1]
  outcome: inactive
[2]
  outcome: inactive

## CCOP(=S)(OCC)Oc1cc(C)nc(C(C)C)n1
[3]
  Potency: inactive
[4]
  outcome: inactive
[5]
  outcome: inactive
[6]
  Potency: inactive
[7]
  Potency: inactive
[8]
  Potency: inactive
[9]
  Potency: inactive

## NCC(CC(=O)O)c1ccc(Cl)cc1 (stereo not given)
[1]
  outcome: inactive
[2]
  outcome: inactive

## O=c1[nH]c2ccccc2n1C1CCN(CCCC(c2ccc(F)cc2)c2ccc(F)cc2)CC1
[1]
  outcome: inactive
[2]
  outcome: inactive

## NN=C(N)N
[1]
  outcome: inactive
[2]
  outcome: inactive

## CCCC(C)(COC(N)=O)COC(=O)NC(C)C (stereo not given)
[3]
  Potency: inactive
[5]
  outcome: inactive
[1]
  outcome: inactive
[6]
  Potency: inactive
[2]
  outcome: inactive
[7]
  Potency: inactive
[8]
  Potency: inactive
[9]
  Potency: inactive

## CCCN1CCC[C@@H]2Cc3nc(N)ncc3C[C@H]21
[1]
  outcome: inactive
[2]
  outcome: inactive

## Oc1cccc2cccnc12
[3]
  Potency: 39.8 µM (active)
[6]
  Potency: inactive
[7]
  Potency: 15.8 µM (active)

## CCn1cc(C(=O)O)c(=O)c2ccc(C)nc21
[1]
  outcome: inactive
[2]
  outcome: inactive

## Cc1ncc(CNC(=O)N(CCCl)N=O)c(N)n1
[1]
  outcome: inactive
[2]
  outcome: inactive

## c1ccc(C2CC2)c(OCC2=NCCN2)c1
[1]
  outcome: inactive
[2]
  outcome: inactive

## OCCOc1ccccc1
[3]
  Potency: inactive
[4]
  outcome: inactive
[5]
  outcome: inactive
[6]
  Potency: inactive
[7]
  Potency: inactive
[8]
  Potency: inactive
[9]
  Potency: inactive

## Fc1ccc(C(OCCN2CCN(CCCc3ccccc3)CC2)c2ccc(F)cc2)cc1
[1]
  outcome: inactive
[2]
  outcome: inactive

## c1ccc2c(c1)Nc1ccccc1S2
[3]
  Potency: inactive
[4]
  outcome: inactive
[5]
  outcome: inactive
[6]
  Potency: inactive
[7]
  Potency: inactive
[8]
  Potency: inactive
[9]
  Potency: inactive

## C[C@]12C/C(=C/O)C(=O)C[C@@H]1CC[C@@H]1[C@@H]2CC[C@@]2(C)[C@H]1CC[C@]2(C)O
[3]
  Potency: 50.1 µM (active)
[5]
  outcome: inactive
[9]
  Potency: inactive

## N#CC(C#N)=Cc1ccc(O)c(O)c1
[1]
  outcome: inactive
[2]
  outcome: inactive

## Clc1cccc(N2CCNCC2)c1
[1]
  outcome: inactive
[2]
  outcome: inactive

## CN1C[C@H](CNC(=O)OCc2ccccc2)C[C@@H]2c3cccc4c3c(cn4C)C[C@H]21
[1]
  outcome: inactive
[10]
  Potency: 12.6 µM (active)

## CC(=O)[C@H]1CC[C@H]2[C@@H]3CC[C@H]4C[C@H](O)CC[C@]4(C)[C@H]3C(=O)C[C@]12C
[1]
  outcome: inactive
